Inconclusive results are not listed. Active and inactive are the calls of the source. How the source made its calls: active means hit-call score of the fitted dose curve at least 0.9, where 1 is the maximum; inconclusive means response in the unintended direction; inactive means score below 0.9.
These compounds were tested against human Retinoic Acid Receptor beta (RARb), RARB (gene 5915) (UniProt P10826) (assay: ATG_RARb_TRANS: Attagene TRANS-FACTORIAL HepG2 Assay for human Retinoic Acid Receptor beta (AID 2283004)).
Sequence of human Retinoic Acid Receptor beta (RARb), RARB (gene 5915) (P10826 whole entry, looked up): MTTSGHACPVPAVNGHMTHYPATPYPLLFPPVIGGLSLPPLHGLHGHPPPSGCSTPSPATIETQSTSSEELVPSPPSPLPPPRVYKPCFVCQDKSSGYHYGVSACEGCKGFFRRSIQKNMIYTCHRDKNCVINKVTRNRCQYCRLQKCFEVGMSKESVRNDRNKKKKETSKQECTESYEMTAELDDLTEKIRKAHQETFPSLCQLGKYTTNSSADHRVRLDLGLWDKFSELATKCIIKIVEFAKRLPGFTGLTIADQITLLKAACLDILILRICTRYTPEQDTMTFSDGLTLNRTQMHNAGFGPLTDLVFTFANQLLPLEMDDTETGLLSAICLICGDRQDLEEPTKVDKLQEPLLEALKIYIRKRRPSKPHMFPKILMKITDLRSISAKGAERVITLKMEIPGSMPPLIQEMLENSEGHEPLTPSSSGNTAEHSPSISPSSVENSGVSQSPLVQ
Description: ATG_TRANS is a cell-based, multiplexed-readout assay that uses HepG2, a human liver cell line, with measurements taken at 24 hours after chemical dosing in a 24-well plate.ATG_RARb_TRANS is one of 30 assay component(s) measured or calculated from the ATG_TRANS assay. It is designed to make measurements of mRNA induction, a form of inducible reporter, as detected with fluorescence intensity signals by Reverse transcription polymerase chain reaction (RT-PCR) and Capillary electrophoresis technology.Data from the assay component ATG_RARb_TRANS was analyzed into 1 assay endpoint. This assay endpoint, ATG_RARb_TRANS, was analyzed in the positive analysis fitting direction relative to DMSO as the negative control and baseline of activity. Using a type of inducible reporter, measures of mRNA for gain-of-signal activity can be used to understand the reporter gene at the transcription factor-level as they relate to the gene RARB. Furthermore, this assay endpoint can be referred to as a primary readout, because this assay has produced multiple assay endpoints where this one serves a reporter gene function. To generalize the intended target to other relatable targets, this assay endpoint is annotated to the nuclear receptor intended target family, where the subfamily is non-steroidal.
Human liver HepG2 cells are transiently transfected with multiple reporter transcription units (MRTUs) in 6-well plates using FuGene 6 reagent (Roche; 3 ml FuGene/1 mg DNA). The MRTU constructs are regulated by a cis-regulating element (promoter). […] A major difference between the CIS and TRANS system is that in CIS activities of endogenous TFs are measured, whereas the TRANS assay evaluates changes in activities of exogenous, chimeric NR-Gal4 proteins. […] At the end of 24 hour incubation, total RNA was isolated using TriZol reagent (Invitrogen). The isolated RNA is then reverse-transcribed using oligo(dT) primer and Mo-MLV reverse transcriptase (Invitrogen) with DNAse I (Ambion) treatment for 30 min. The one-tenth of the produced cDNA was amplified by PCR using Taq DNA polymerase (Invitrogen) and two reporter sequence-specific primers. The PCR products were fluorescently labeled by primer extension with 6-arboxyfluorescein (6-FAM) 5'-labeled reporter sequence-specific primer (2 min at 95 C, 20 s at 68 C and 10 min at 72 C) and these products were digested with 5U of HpaI (New England Biolabs) for 2h at 37 C. The fragments were purified using Qiaquick PCR columns (Qiagen), analyzed on an ABI 3130xL genetic analyzer (Applied Biosystems) with peak positions identified by using a set of X-rhodamine (ROX)-labeled MapMarker1000 molecular weight standards (BioVentures). The raw capillary electrophoresis data was processed using Attagraph software (Attagene).

Structure (SMILES)	outcome
CC1CCC(=O)C1=O (stereo not given)	inactive
CC(C)=NNC(N)=S	inactive
CCCCCCC=O	inactive
CCCCCCCCCCCCCC(=O)OC(C)C	inactive
Cc1noc(NS(=O)(=O)c2ccc(N)cc2)c1C	inactive
Cc1cccc(C(C)(C)C)c1O	inactive
c1ccc(Nc2cccc3ccccc23)cc1	inactive
CCCCCCOC(=O)CCCCC(=O)OCCCCCC	inactive
CCCCC1C(=O)N(c2ccccc2)N(c2ccccc2)C1=O	inactive
O=c1c(O)c(-c2ccc(O)cc2O)oc2cc(O)cc(O)c12	inactive
CCN(CC)c1cccc(C)c1	inactive
CO[Si](C)(C)OC	inactive
CCCC1CCCC(=O)O1 (stereo not given)	inactive
CC(C)c1ccc(O)c(C(C)C)c1	inactive
CC(=O)OC1CCCCC1C(C)(C)C (stereo not given)	inactive
CC(C)COC(=O)CC(C(=O)OCC(C)C)S(=O)(=O)O (stereo not given)	inactive
CCNc1nc(NC(C)(C)C)nc(OC)n1	inactive
CCc1cccc(C)c1N	inactive
CCCCNC(=S)NCCCC	inactive
C=Cc1ccc(OC(C)=O)cc1	inactive

Structure (SMILES)	outcome
CC(C)CO	inactive
CC1OC(=O)C(C)OC1=O (stereo not given)	inactive
Nc1ccc(Cl)c(N)c1	inactive
CC(=O)CCC=C(C)C	inactive
CN(C)c1ccc2nc3ccc(=[N+](C)C)cc-3sc2c1	inactive
O=C(OCCc1ccccc1)c1ccccc1	inactive
CCCCCCCCCCCC(C)=O	inactive
CCC1COC(=O)O1 (stereo not given)	inactive
CC1C(C)(C)C2=C(C(=O)CCC2)C1(C)C (stereo not given)	inactive
O=C(Cl)c1ccc(C(=O)Cl)cc1	inactive
CC(=O)OCCc1ccccc1	inactive
C=CCNCC=C	inactive
COc1nccnc1CC(C)C	inactive
CC(=O)OC(C)c1ccccc1 (stereo not given)	inactive
Clc1cc(Cl)c(Cl)c(Cl)c1Cl	inactive
CCOC(=O)[C@H](O)[C@@H](O)C(=O)OCC	inactive
O=S(=O)(O)c1ccc(N=Nc2c(O)ccc3ccccc23)cc1	inactive
CC(c1cc(C(C)(C)C)cc(C(C)(C)C)c1O)c1cc(C(C)(C)C)cc(C(C)(C)C)c1O	inactive
CC(=O)C(C)C	inactive
O=C(Nc1ccccc1)c1cc(Cl)ccc1O	inactive
